Assay [1] is described as follows: qHTS RealTime-Glo MT Cell Viability Assay in HEK293 cells - 40 hour (AID 1224874). Further: nearly all actives have a fitted effect of over 50% in size. Further: potency means the concentration at half of the fitted maximal effect. Particulars: RealTime-Glo luminescence; max response: stronger effect = lower value. The essentials:
(§1)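 600 cells/well were plated with the nonlytic NanoLuc/prosubstrate reagent, pre-incubated 5 h, then given 23 nL of compound in DMSO. Incubation at 37 C for 40 h, with luminescence from viable-cell-reduced substrate read repeatedly from 0 h.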

Assay [2] in a line: A CellTox Green Cytotoxicity Assay to monitor cytotoxicity in HEK293 cells - 24 hour (AID 1224875). Further: series mostly up to about 77 µM; nearly all actives have a fitted effect of over 45% in size. The essentials:
(§2)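 HEK293 cells, 600/well, were preincubated 5 hours and then exposed to compounds at 37 C for up to 40 hours. A cell-impermeant cyanine dye staining dead-cell DNA was read by fluorescence at 0, 8, 16, 24, 32 and 40 h time points.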

The nature of assay [3]: A CellTox Green Cytotoxicity Assay to monitor cytotoxicity in HepG2 cells - 16 hour (AID 1224876). Further: nearly all actives have a fitted effect of over 45% in size. The essentials:
(§3)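 HepG2 cells, 600/well, preincubated 5 h with CellTox Green dye, then exposed to Tox21 compounds in DMSO at 37 C for up to 40 h. Dead-cell DNA fluorescence read at the indicated time point.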

Assay [4] in a line: qHTS RealTime-Glo MT Cell Viability Assay in HepG2 cells - 32 hour (AID 1224877). Further: nearly all actives have a fitted effect of over 55% in size. The essentials:
(§4)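 qHTS, HepG2, 600 cells/well, RealTime-Glo (NanoLuc + prosubstrate) added with cells; 5 h preincubation; DMSO compound addition; 37 C; luminescence at 0/8/16/24/32/40 h.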

The nature of assay [5]: A CellTox Green Cytotoxicity Assay to monitor cytotoxicity in HepG2 cells - 24 hour (AID 1224878). Further: nearly all actives have a fitted effect of over 45% in size. A digest of the protocol:
as §3

The nature of assay [6]: A CellTox Green Cytotoxicity Assay to monitor cytotoxicity in HepG2 cells - 40 hour (AID 1224879). Further: nearly all actives have a fitted effect of over 40% in size. The essentials:
as §3

The nature of assay [7]: qHTS RealTime-Glo MT Cell Viability Assay in HEK293 cells - 0 hour (AID 1224880). Further: top concentration of the series differs between compounds; nearly all actives have a fitted effect of over 45% in size. A digest of the protocol:
as §1

Assay [8] in a line: A CellTox Green Cytotoxicity Assay to monitor cytotoxicity in HEK293 cells - 32 hour (AID 1224881). Further: nearly all actives have a fitted effect of over 40% in size. A digest of the protocol: as §2
Assay [9] can be described thus: A CellTox Green Cytotoxicity Assay to monitor cytotoxicity in HepG2 cells - 0 hour (AID 1224882). Further: nearly all actives have a fitted effect of over 35% in size. The essentials:
as §3

Assay [10] can be described thus: A CellTox Green Cytotoxicity Assay to monitor cytotoxicity in HepG2 cells - 32 hour (AID 1224883). Further: nearly all actives have a fitted effect of over 50% in size. A digest of the protocol: as §3
Assay [11] is described as follows: A CellTox Green Cytotoxicity Assay to monitor cytotoxicity in HEK293 cells - 8 hour (AID 1224884). Further: nearly all actives have a fitted effect of over 35% in size. A digest of the protocol:
as §2

Assay [12] is described as follows: qHTS RealTime-Glo MT Cell Viability Assay in HepG2 cells - 16 hour (AID 1224885). Further: nearly all actives have a fitted effect of over 50% in size. The essentials:
as §4

Assay [13] can be described thus: qHTS RealTime-Glo MT Cell Viability Assay in HEK293 cells - 24 hour (AID 1224886). Further: nearly all actives have a fitted effect of over 50% in size. Further: potency means the concentration at half of the fitted maximal effect. The essentials: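 Assay medium contained NanoLuc luciferase plus cell-permeant prosubstrate, added with HEK293 cells at 600 cells/well. After 5 h at 37 C/5% CO2 compounds were added; plates stayed at 37 C for 40 h with serial luminescence reads.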
Assay [14] is described as follows: qHTS RealTime-Glo MT Cell Viability Assay in HEK293 cells - 8 hour (AID 1224887). A digest of the protocol: as §1
Assay [15] is described as follows: A CellTox Green Cytotoxicity Assay to monitor cytotoxicity in HEK293 cells - 16 hour (AID 1224888). Further: nearly all actives have a fitted effect of over 35% in size. A digest of the protocol: as §2
Assay [16] is described as follows: qHTS RealTime-Glo MT Cell Viability Assay in HepG2 cells - 0 hour (AID 1224889). Further: nearly all actives have a fitted effect of over 50% in size. The essentials:
as §4

The nature of assay [17]: A CellTox Green Cytotoxicity Assay to monitor cytotoxicity in HepG2 cells - 8 hour (AID 1224890). Further: nearly all actives have a fitted effect of over 45% in size. The essentials: as §3
The nature of assay [18]: qHTS assay to identify small molecule antagonists of the estrogen receptor alpha (ER-alpha) signaling pathway using the BG1 cell line in the presence of 0.1 nM 17-beta-estradiol - cell viability counter screen (AID 1259241). Further: nearly all actives have a fitted effect of over 40% in size. The essentials: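 Live-cell protease activity (CellTiter-Fluor fluorescence, 30 min) was read in the same wells after VM7Luc4E2 cells had been exposed to compounds with 0.1 nM 17beta-estradiol for 22 hr at 37C.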

A short description of assay [19]: qHTS assay to identify small molecule antagonists of the androgen receptor (AR) signaling pathway using the MDA cell line in the presence of 0.5 nM R1881 - cell viability counter screen (AID 1259242). Further: nearly all actives have a fitted effect of over 45% in size. The essentials: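 MDA-kb2 cells (MMTV-luciferase, AR/GR responsive) were treated with compounds plus 0.5 nM R1881 (final) for 16 hr at 37C, 0% CO2. Viability was then read in the same wells as live-cell protease fluorescence (CellTiter-Fluor, 30 min).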

Several values for one entry are separate records, joined by “and”; a condition that tells them apart may be missing. Equal entries are not always repeated. Inconclusive results are not listed. Some compounds were tested as several samples or in several runs, with calls that do not always agree. Activity calls are given as the source filed them. The call rests on the fitted dose curve; in most records, active means well fitted curve in the direction sought with a large enough effect in the repeat runs; inconclusive means weak or mixed curves; inactive means no such curve, though single readings can be large; an effect the other way counts as inactive or inconclusive.
On the % scale 0 is the no-effect control and ±100 the full control effect.

Turning to `Clc1ccc(Cl)cc1`, the max response in assay [1] is 6.61% (inactive) and 0.839% (inactive). The Potency result in assay [2], in assay [3], in [5], in [6], in [8] and in assay [9] was “inactive” each time. In addition, the Potency entry in assay [10], in [11], in assay [13], in assay [15], in [17] and in [18] was “inactive” each time. Also, the result in assay [4], in assay [7], in assay [12], in assay [14], in [16] and in [19] was inactive.

Regarding `CON(C)C(=O)Nc1ccc(Cl)c(Cl)c1`, the Potency in assay [1] is 43.6 µM (active); in assay [13] it was “inactive and 43.6 µM (active)”. The max response in [1] is -28.4% (inactive). Further, the Potency entry in assay [2], in assay [3], in assay [5], in assay [6], in assay [8] and in assay [9] was “inactive” each time. Moreover, the Potency result in [10], in assay [11], in [15] and in assay [18] was “inactive” throughout. The molecule was classed as inactive in [4], in [7], in assay [12], in assay [14], in [16] and in [19].

Regarding `CCNc1nc(NC(C)(C)C)nc(SC)n1`, the Potency in assay [1] is 27.2 µM (active); in [13] it was 43.1 µM (active). In addition, the Potency result in assay [2], in assay [3], in assay [5], in assay [6], in assay [8] and in assay [9] was “inactive” in each case. For the same molecule, the Potency result in [10], in assay [11], in assay [15], in assay [17] and in assay [18] was “inactive” each time. The molecule was classed as inactive in [4], in [7], in assay [12], in [14], in assay [16] and in [19].

Regarding `CN=C=S`, the max response in assay [1] is 6.14% (inactive) and -4.64% (inactive). The Potency entry in assay [2], in [3], in assay [5], in assay [6], in assay [8] and in assay [9] was “inactive” in each case. Besides, the Potency entry in [10], in assay [11], in [13], in assay [15], in assay [17] and in assay [18] was “inactive” each time. Besides, the call in assay [4], in assay [7], in assay [12], in [14], in [16] and in assay [19] was inactive.

`CC1OC(C)OC(C)O1` (stereo not drawn): the max response in [1] is 8.31% (inactive) and 5.6% (inactive). The Potency entry in assay [2], in assay [3], in assay [5], in assay [6], in assay [8] and in assay [9] was “inactive” each time. In addition, the Potency result in assay [10], in [11], in assay [13], in assay [15], in assay [17] and in assay [18] was “inactive” each time. Moreover, the outcome in [4], in assay [7], in assay [12], in [14], in assay [16] and in [19] was inactive.

With `C1CC2OC2CC1C1CO1` (stereo not drawn), the max response in [1] was 9.84% (inactive). In addition, the Potency result in assay [2], in [3], in assay [5], in assay [6], in assay [8] and in assay [9] was “inactive” in each case. Also, the Potency result in [10], in [11], in assay [13], in assay [15], in [17] and in assay [18] was “inactive” in each case. Further, the call in assay [4], in assay [7], in [12], in assay [14], in [16] and in assay [19] was inactive.

Take `CCCCCOC(=O)c1ccccc1C(=O)OCCCCC`: the max response in assay [1] was -11.1% (inactive) and -2.4% (inactive). The Potency result in assay [2], in [3], in assay [5], in assay [6], in assay [8] and in [9] was “inactive” in each case. Also, the Potency entry in assay [10], in assay [11], in assay [13], in [15], in [17] and in assay [18] was “inactive” each time. Besides, the molecule was classed as inactive in assay [4], in assay [7], in assay [12], in assay [14], in [16] and in [19].

On to `NCC(O)c1ccc(O)cc1` (stereo not drawn), for which the max response in assay [1] is -6.22% (inactive) and 3.7% (inactive). The Potency entry in assay [2], in assay [3], in assay [5], in [6], in assay [8] and in assay [9] was “inactive” in each case. For the same molecule, the Potency result in assay [10], in [11], in assay [13], in [15], in assay [17] and in assay [18] was “inactive” in each case. Also, the molecule was classed as inactive in [4], in assay [7], in [12], in [14], in assay [16] and in [19].

As to `COC(=O)NS(=O)(=O)c1ccc(N)cc1`, the max response in assay [1] was 15.7% (inactive) and 20.4% (inactive). In addition, the Potency entry in assay [2], in assay [3], in assay [5], in assay [6], in assay [8] and in [9] was “inactive” in each case. Also, the Potency entry in assay [10], in assay [11], in assay [13], in assay [15], in assay [17] and in [18] was “inactive” in each case. Moreover, the call in assay [4], in [7], in assay [12], in assay [14], in assay [16] and in assay [19] was inactive.

For `CC(C)N1C(=O)c2ccccc2NS1(=O)=O`, in assay [1], the max response is -5.03% (inactive) and 3.56% (inactive). Besides, the Potency entry in assay [2], in assay [3], in assay [5], in [6], in assay [8] and in assay [9] was “inactive” throughout. Further, the Potency entry in assay [10], in assay [11], in assay [13], in assay [15], in assay [17] and in assay [18] was “inactive” throughout. The result in assay [4], in assay [7], in [12], in assay [14], in [16] and in assay [19] was inactive.

Take `Nc1ccc(Cc2ccc(N)cc2)cc1`: in [1], the max response is -10.2% (inactive). The Potency result in assay [2], in assay [3], in [5], in assay [6], in assay [8] and in [9] was “inactive” in each case. Also, the Potency entry in assay [10], in [11], in assay [13], in assay [15], in assay [17] and in [18] was “inactive” each time. Besides, the molecule was called inactive in [4], in assay [7], in assay [12], in [14], in [16] and in assay [19].

Turning to `C[C@]12CC[C@H]3[C@@H](CC[C@@]45O[C@@H]4C(O)=C(C#N)C[C@]35C)[C@@H]1CC[C@@H]2O`, the max response in assay [1] was 27.1% (inactive) and 19.8% (inactive). Moreover, the Potency result in assay [2], in assay [3], in assay [5], in assay [6], in [8] and in assay [9] was “inactive” throughout. Besides, the Potency entry in assay [10], in assay [11], in assay [13], in [15], in [17] and in assay [18] was “inactive” each time. In addition, the molecule was called inactive in [4], in assay [7], in [12], in [14], in [16] and in [19].
